This is part of a sample that, as a whole, favours compounds with a hit. Of some 79,000 tested, about 15% had one in any assay. Active and inactive are the calls of the source. Cut-off read from the data, not from the text of the source: active = growth inhibition above about 70%; inactive = the rest. Where a SMILES comes first, the peptide text is derived from it. [ ]: non-standard residue; d: D form. The star is where a group is joined. Nle = CCCC[CH](N)C(=O)O; Cbz = O=C(OCc1ccccc1)*; OBn = c1ccc(CO*)cc1
What was measured:
[1] = NCI Yeast Anticancer Drug Screen. Data for the rad50 strain (AID 155);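 note: 0% = growth of vehicle-only cultures of the same strain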; details: S. cerevisiae rad50 strain growth inhibition; at 50.0 µM; stronger effect = higher value
Procedure, shortened: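 Relative growth inhibition (compound vs vehicle) was measured in yeast with a defined repair-gene alteration.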

[2] = NCI Yeast Anticancer Drug Screen. Data for the mec2-1 strain (AID 157); details: S. cerevisiae mec2-1 strain, at 50.0 µM, stronger effect = higher value
Procedure, shortened: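 Growth inhibition is read against vehicle-treated controls after compound exposure of the mec2-1 yeast strain, which is defective in DNA damage repair or cell cycle control.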

[3] = NCI Yeast Anticancer Drug Screen. Data for the sgs1 mgt1 strain (AID 161);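 note: 0% = growth of cultures given vehicle only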; details: S. cerevisiae sgs1 mgt1 strain, at 50.0 µM, stronger effect = higher value
Procedure, shortened: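 Growth of a repair-deficient yeast mutant was monitored after compound treatment and expressed as inhibition relative to vehicle-treated cultures.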

[4] = NCI Yeast Anticancer Drug Screen. Data for the cln2 rad14 strain (AID 165);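 note: 0% = growth equal to vehicle treated cultures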; details: S. cerevisiae cln2 rad14 strain, at 50.0 µM, stronger effect = higher value
Procedure, shortened: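 Growth inhibition, relative to vehicle-treated controls, is the read-out. The test organism is a yeast strain with defined genetic alterations, cln2 rad14.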

[5] = NCI Yeast Anticancer Drug Screen. Data for the bub3 strain (AID 167); details: S. cerevisiae bub3 mutant strain, at 50.0 µM, stronger effect = higher value
Procedure, shortened: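 Screening used yeast with an engineered genetic alteration affecting cell cycle control. Compound-exposed cultures were compared with vehicle cultures, and reduced growth was taken as inhibition.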

[6] = NCI Yeast Anticancer Drug Screen. Data for the mlh1 rad18 strain (AID 175); details: S. cerevisiae mlh1 rad18 strain growth inhibition; at 50.0 µM; stronger effect = higher value
Procedure, shortened: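 Cells of a genetically altered yeast strain, deficient in DNA damage repair, were treated with compound. Their growth was then compared with that of vehicle-treated cultures to give inhibition.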

Measured: growth inhibition

Cc1cccc(C(=O)OCc2ccccc2CN2CCCC2)c1
inactive: [1] 1.5% | [2] -7.75% | [3] -10.1% | [4] 2.85% | [5] -2.05% | [6] -1.45%

O=C(Nc1cc(C(F)(F)F)ccc1Cl)C(=O)C(C(=O)c1ccc2ccccc2c1)C1OC(=O)c2ccccc21 (stereo unspecified)
inactive: [1] 35% | [2] 24.4% | [3] 19.6% | [4] 20.3% | [5] 30.9% | [6] 55.5%

CCOC(=O)c1ccc(-n2c(SCC)nc3sc(C)c(C)c3c2=O)cc1
inactive: [1] -18.9% | [2] -17.8% | [3] -40.5% | [4] -38.5% | [5] -31.8% | [6] -29.3%

NCC(=O)N1CCCC1C(=O)O (stereo unspecified)
inactive: [1] -9.8% | [2] -6.3% | [3] -0.7% | [4] -24.4% | [5] 0.05% | [6] -6.2%

CCOc1ccc(-n2c(=O)c(N=Nc3ccccc3Cl)c(O)n(-c3ccc(Br)cc3)c2=S)cc1
inactive: [1] 38.5% | [2] 17.9% | [3] 52.1% | [4] 12.7% | [5] -11.7% | [6] 5.8%

Nc1nc(N)c2cc(CNc3ccc(C(=O)NC(C(=O)O)C(=O)O)cc3)ccc2n1
inactive: [1] -39.1% | [2] 8.1% | [3] -3.15% | [4] -16.6% | [5] -14.2% | [6] -15.6%

CSc1ccc(NC(=O)COc2ccccc2)cc1
inactive: [1] 9.75% | [2] 19.1% | [3] 6.05% | [4] -3.7% | [5] 39.3% | [6] 21.7%

CSC(=N\N=C\c1c(F)cccc1Cl)/N=C/N(C)C
inactive: [1] 8.7% | [2] -4.1% | [3] 12.7% | [4] 14.8% | [5] -2.85% | [6] 4%

Cc1ccc2ccc(=O)oc2c1
inactive: [1] 7.9% | [2] 1.05% | [3] 2.85% | [4] 7.45% | [5] 13.8% | [6] 6.85%

O=C(O)C(Br)C(Br)C(=O)Nc1ccc(Br)cc1 (stereo unspecified)
inactive: [1] -6.35% | [2] -24.4% | [3] 22.8% | [4] -3.85% | [5] 34.1% | [6] 27.4%

CCc1cccc[n+]1CC(=O)c1ccccc1
inactive: [1] -23.5% | [2] 5.85% | [3] -0.85% | [4] -41.8% | [5] 39.7% | [6] 12%

O=P(CCCCBr)(NCc1ccccc1)c1ccccc1 (stereo unspecified)
inactive: [1] 5.25% | [2] 7.85% | [3] 15.9% | [4] -19.9% | [5] 14.8% | [6] 13.2%

CCOC(=O)C(NC(=O)CC)(C(F)(F)F)P(=O)(OCC)OCC (stereo unspecified)
inactive: [1] -22.5% | [2] -12.3% | [3] -35.7% | [4] -11.8% | [5] 14.1% | [6] -9.35%

O=C(O)CCc1nc(-c2ccccc2-n2cccc2)no1
inactive: [1] -43.8% | [2] -36.1% | [3] -30.4% | [4] 38.2% | [5] -15.4% | [6] 8.2%

CC12OC(=O)C(C#N)C1(C)C1C(=O)CCCC12 (stereo unspecified)
inactive: [1] -2.8% | [2] -7.55% | [3] 7.4% | [4] 1.9% | [5] -0.3% | [6] -8.55%

CCCC1(C)COC(=O)OC1
inactive: [1] 6% | [2] 6.5% | [3] 17.5% | [4] 13.9% | [5] 7.1% | [6] 19.9%

CCCCC(NC(=O)C1CCCN1C(=O)OCc1ccccc1)C(=O)OCc1ccccc1 (stereo not drawn) (Cbz-Pro-[Nle]-OBn; configuration not given here)
inactive: [1] 12.4% | [2] 12.2% | [3] 11.4% | [4] -10.9% | [5] -5.45% | [6] 15.9%

CCOC(=O)c1sc(C(=O)OCC)c(O)c1O
active: [1] 97% | [2] 95.5% | [3] 97.8% | [5] 95.7% | [6] 97%
inactive: [4] 58.4%

NC(Cc1ccc(S(=O)(=O)O)cc1)C(=O)NC(Cc1ccc(S(=O)(=O)O)cc1)C(=O)NC(Cc1ccc(S(=O)(=O)O)cc1)C(=O)O (stereo unspecified)
inactive: [1] -4.25% | [2] -14.8% | [3] 27.1% | [4] -9.5% | [5] 9.3% | [6] -8.2%

CC(=O)O[C@H]1C[C@H]2[C@@H](OC(C)=O)/C=C3\C[C@](C)(C(=O)[C@H](O)C(=C1C)C2(C)C)[C@@H](O)C[C@@H]3OC(=O)[C@H](O)[C@H](c1ccccc1)N(C)C
inactive: [1] 7.3% | [2] -0.45% | [3] -8.6% | [4] -10.3% | [5] -1.4% | [6] 2.4%

NCC(N)C(O)C(O)C(O)CO (stereo unspecified)
inactive: [1] 5.65% | [2] -2.25% | [3] -2.85% | [4] -43.1% | [5] -16.4% | [6] 2.7%

C/C(=C\C(=N\Nc1nc(C)cc(=O)[nH]1)c1ccccc1)c1ccccc1
inactive: [1] 12.4% | [2] -11.4% | [3] -8.75% | [4] 3.45% | [5] 6.8% | [6] -2.2%

CC(=O)/C=C(O)/C=C/c1ccccc1
inactive: [1] -0.9% | [2] 5.45% | [3] -12.9% | [4] 9.15% | [5] 14.9% | [6] 12.9%

C/C=C/c1ccc2oc(-c3ccc(OC4OC(C)C(O)C(O)C4O)cc3)c(C)c2c1 (stereo unspecified)
inactive: [6] 51.9%
active: [1] 98.9% | [2] 99% | [3] 99.2% | [4] 98.7% | [5] 98.5%

Cc1cc2[nH]c3c(C#N)c(O)c(C(C)C)c(=O)n3c2cc1C
inactive: [1] -1.05% | [2] 7.8% | [3] 11.6% | [4] 1.35% | [5] 10.8% | [6] 11.2%

Cc1ccc(S(=O)(=O)NC2C(=O)c3ccccc3C(=O)C2n2ccnc2)cc1 (stereo unspecified)
inactive: [1] 4.85% | [2] -1.8% | [3] 0.75% | [4] 2.75% | [5] 7.8% | [6] -21.5%

O=C(O)C(=N\Nc1ccccc1)/C(=N\Nc1ccccc1)C(=O)O
inactive: [1] 30.7% | [2] -6.25% | [3] 33.9% | [4] 21.8% | [5] 24.2% | [6] 7.3%

NCC(=O)N1CCCCC1
inactive: [1] 7.05% | [2] 9.75% | [3] 4.95% | [4] -8.15% | [5] -2.1% | [6] 7.7%

Nc1cc(Cl)nc(N)n1
inactive: [1] -12.2% | [2] -16.4% | [3] 9.9% | [4] 0.1% | [5] -5.4% | [6] 17.6%

O=S(=O)(NC1c2ccccc2Oc2ccccc21)c1ccc2ccccc2c1
inactive: [1] 28.4% | [2] 11.1% | [3] 16.6% | [4] 19.1% | [5] 9.65% | [6] 39.7%

CC(=O)Nc1ccc(NC(=O)c2cccc3ccccc23)cc1
inactive: [1] -5.1% | [2] 13% | [3] 13.8% | [4] -12.8% | [5] 35.4% | [6] 32.1%

O=C1OC(c2ccccc2)=CC1Cc1ccccc1 (stereo unspecified)
inactive: [1] 34.9% | [2] -2.35% | [3] 1.85% | [4] 3.4% | [5] -3% | [6] -8%

Cc1c2cc3c(c1O)C(=O)CC(O3)c1ccc(O)c(c1)-c1cccc(c1O)C(=O)OCC1OC(O2)C(O)C(O)C1O (stereo unspecified)
inactive: [1] 51.2% | [2] 54.4% | [3] 32% | [4] 34.5% | [5] 39.6% | [6] 30.1%

COC(=O)[C@]12CCC(C)(C)C[C@H]1C1=CC[C@@H]3[C@@]4(C)CC[C@H](OC5OC(CO)C(O)C(O)C5OC5OC(CO)C(O)C(O)C5O)C(C)(C)[C@@H]4CC[C@@]3(C)[C@]1(C)CC2 (stereo partly specified)
active: [1] 89% | [2] 90.8% | [3] 91.4% | [4] 90% | [5] 90.9% | [6] 89.5%

Clc1ccc(SCCCCSc2ccc(Cl)cc2)cc1
inactive: [1] 8.05% | [2] -6.7% | [3] 7.7% | [4] -3.45% | [5] 10.8% | [6] 10.8%

Cc1cc(=O)n2cn[nH]c2n1
inactive: [1] 24.4% | [2] -11.6% | [3] 24.1% | [4] 5.25% | [5] 9.25% | [6] 25.8%

CN(CC(=O)O)Cc1ccccc1
inactive: [1] 9.5% | [2] 19.4% | [3] 10.5% | [4] -13.9% | [5] 9.35% | [6] 3.3%

Cc1ccc(S(=O)(=O)N(c2c(F)cc(C#N)cc2F)S(=O)(=O)c2ccc(C)cc2)cc1
inactive: [1] 51.7% | [2] 6.35% | [3] 32.8% | [4] 30.1% | [5] 2.6% | [6] 31.6%

CCc1cccc(C(C)(C)C)c1NC(=S)N/C=C(/C#N)C(N)=O
inactive: [1] 8.2% | [2] -7.45% | [3] 16.9% | [4] 13.7% | [5] -15.9% | [6] 11.8%

C=C(C)C#CC1(O)C=C(OC)C(OC)=CC1=O (stereo unspecified)
inactive: [1] -36.4% | [2] -12.7% | [3] -10.1% | [4] -61.9% | [5] -13.1% | [6] 7.35%

COc1ccc(C2C(Cl)C(=O)N2NC(=O)Cc2ccccc2)cc1 (stereo unspecified)
inactive: [1] -10.6% | [2] -11.9% | [3] -7.3% | [4] 8.95% | [5] -10.9% | [6] 12.6%

Reference: PubChem BioAssay (NCI)
